Among the data in PubChem BioAssay (EPA / NIEHS) are outcome and AC50 values, retold here.

Each structure is given as a SMILES string. Values joined by “and” are separate entries in the source; they are usually repeats but may differ in a detail not shown here. Identical values can stand only once. Results filed as inconclusive are left out. Active and inactive are the calls of the source. Rule for the calls, unless noted: active = hit-call score of the fitted dose curve at least 0.9, where 1 is the maximum; inactive = score below 0.9.

A short description of assay [1]: TOX21_TR_RXR_BLA_Antagonist_Followup_viability: Viability Assessment in the Tox21 Thyroid Hormone Receptor beta Retinoid X Receptor alpha (RXRa) Antagonism Beta-lactamase (BLA) Follow-Up Assay (AID 2283979; active = hit-call score of the fitted dose curve at least 0.9, where 1 is the maximum). In a few lines: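 Follow-up compounds (11 concentrations, triplicate) were incubated 16 h at 37C/5% CO2 with HEK293T RXRa-bla cells seeded at 2,500/well in charcoal-stripped-serum medium. ATP content by CellTiter-Glo luminescence gave viability; curves fitted in both directions against DMSO.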

A short description of assay [2]: CCTE_Simmons_MITO_basal_resp_rate: CCTE's HepG2 Seahorse XF Respirometric Screening Assay at Basal Respiratory State, Simmons Lab (AID 2284001). Conditions: actives raise or lower the signal. In a few lines:
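Basal-phase OCR in HepG2 cells, read at 6-min intervals across a 72-min run, with test compound injected at 125 nM–100 uM final (7 points). Fitted both directions against DMSO; three biological replicates per concentration.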

Assay [3] deals with Nucleoli Translocation, AR (gene 367) (UniProt P10275). Description: UPITT_HCI_U2OS_AR_TIF2_Nucleoli_Antagonist: University of Pittsburgh U2OS Androgen Receptor-Transcriptional Intermediary Factor 2 (AR-TIF2) Antagonism High Content Imaging Assay for Nucleoli Translocation (AID 2283997; active = hit-call score of the fitted dose curve at least 0.9, where 1 is the maximum). In a few lines:
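Antagonism is read as loss of nucleolar AR-RFP signal relative to DHT, imaged in U2OS cells also carrying GFP-TIF2. Compounds screened at 20 uM final, 0.2% DMSO; primary actives retested in triplicate.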

Assay [4] concerns the target Ratio of Nucleoli Translocation and Cytoplasm, AR (gene 367) (UniProt P10275). Description: UPITT_HCI_U2OS_AR_TIF2_Nucleoli_Cytoplasm_Ratio_Antagonist: University of Pittsburgh U2OS Androgen Receptor-Transcriptional Intermediary Factor 2 (AR-TIF2) Antagonism High Content Imaging Assay for Ratio of Nucleoli Translocation and Cytoplasm (AID 2283999; active = hit-call score of the fitted dose curve at least 0.9, where 1 is the maximum;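 note: antagonists lower the DHT-driven ratio of nucleolar to cytoplasmic red signal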). In a few lines:
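This antagonist-mode endpoint tracks AR-RFP localisation, the nucleolus-to-cytoplasm intensity ratio, in TIF2-GFP-coexpressing U2OS cells. DMSO stays at or below 0.5%; testing spans 20 uM single-dose and 0.195–50 uM series, with DHT setting the activity baseline.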

Assay [5] in a line: CCTE_Harrill_HTTr_Viability_DMEM_6hr: (Pilot) CCTE's 6-hour Cell Viability Assessment for the High-Throughput Transcriptomics (HTTr) Platform, in MCF-7 cells cultured in DMEM + 10% fetal bovine serum, Harrill Lab (AID 2283973). In a few lines:
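Propidium iodide uptake imaged by high-content analysis after six hours of chemical treatment in an eight-concentration series. Cells: MCF-7 grown in DMEM with 10% fetal bovine serum; DMSO as baseline.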

The nature of assay [6]: CCTE_Harrill_HTTr_Viability_DMEM_12hr: (Pilot) CCTE's 12-hour Cell Viability Assessment for the High-Throughput Transcriptomics (HTTr) Platform, in MCF-7 cells cultured in DMEM + 10% fetal bovine serum, Harrill Lab (AID 2283974). In a few lines:
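Propidium iodide dye exclusion imaged by high-content microscopy after 12 h chemical exposure (eight concentrations) of MCF-7 cells grown in DMEM plus 10% FBS; values fitted in both directions relative to DMSO.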

Assay [7] is described as follows: CCTE_Harrill_HTTr_Viability_DMEM_24hr: (Pilot) CCTE's 24-hour Cell Viability Assessment for the High-Throughput Transcriptomics (HTTr) Platform, in MCF-7 cells cultured in DMEM + 10% fetal bovine serum, Harrill Lab (AID 2283975). In a few lines: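 Pilot study: propidium iodide dye exclusion, imaged by high content microscopy, after 24 h compound exposure (eight concentrations) in MCF-7 cultured in DMEM + 10% fetal bovine serum; DMSO served as negative control and baseline.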

Assay [8] is described as follows: CCTE_Harrill_HTTr_Viability_PRF_DMEM_6hr: (Pilot) CCTE's 6-hour Cell Viability Assessment for the High-Throughput Transcriptomics (HTTr) Platform, in MCF-7 cells cultured phenol red-free DMEM + 10% charcoal-stripped fetal bovine serum, Harrill Lab (AID 2283976). The essentials: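 Membrane integrity by high-content imaging of propidium iodide uptake, six hours after dosing with eight concentrations. Cells: MCF-7 grown in phenol red-free DMEM plus 10% charcoal-stripped serum; DMSO serves as baseline for bidirectional fits.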

The nature of assay [9]: CCTE_Harrill_HTTr_Viability_PRF_DMEM_12hr: (Pilot) CCTE's 12-hour Cell Viability Assessment for the High-Throughput Transcriptomics (HTTr) Platform, in MCF-7 cells cultured in phenol red-free DMEM + 10% charcoal-stripped fetal bovine serum, Harrill Lab (AID 2283977). The essentials:
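Membrane integrity was scored via propidium iodide dye exclusion imaging, fitted in both directions relative to DMSO. Compounds ran as eight-point dilutions for 12 hours on MCF-7 grown in phenol red-free DMEM plus 10% charcoal-stripped serum.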

The nature of assay [10]: CCTE_Harrill_HTTr_Viability_PRF_DMEM_24hr: (Pilot) CCTE's 24-hour Cell Viability Assessment for the High-Throughput Transcriptomics (HTTr) Platform, in MCF-7 cells cultured in phenol red-free DMEM + 10% charcoal-stripped fetal bovine serum, Harrill Lab (AID 2283980). The essentials:
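Propidium iodide exclusion imaged at 24 h after dosing scores viability; cells were MCF-7 grown in phenol red-free DMEM plus 10% charcoal-stripped serum, tested in eight concentrations, fitted in both directions against DMSO.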

The nature of assay [11]: CCTE_Harrill_HTTr_Apoptosis_DMEM_6hr: (Pilot) CCTE's 6-hour Apoptosis Assessment for the High-Throughput Transcriptomics (HTTr) Platform, in MCF-7 cells cultured in DMEM + 10% fetal bovine serum, Harrill Lab (AID 2283981). In a few lines:
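MCF-7 cells grown in DMEM + 10% FBS were exposed for 6 hours to an eight-point dilution series. CellEvent Caspase 3/7 Green signal was imaged; activity fitted bidirectionally against DMSO.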

Assay [12] is described as follows: CCTE_Harrill_HTTr_Apoptosis_DMEM_12hr: (Pilot) CCTE's 12-hour Apoptosis Assessment for the High-Throughput Transcriptomics (HTTr) Platform, in MCF-7 cells cultured in DMEM + 10% fetal bovine serum, Harrill Lab (AID 2283982). In a few lines: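 Caspase-3/7 activity was measured by high-content imaging (CellEvent Caspase 3/7 Green) after a 12-hour exposure of MCF-7 cells grown in DMEM with 10% FBS. Eight-point concentration series, fitted bidirectionally against vehicle.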

The nature of assay [13]: CCTE_Harrill_HTTr_Apoptosis_DMEM_24hr: (Pilot) CCTE's 24-hour Apoptosis Assessment for the High-Throughput Transcriptomics (HTTr) Platform, in MCF-7 cells cultured in DMEM + 10% fetal bovine serum, Harrill Lab (AID 2283983). In a few lines: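 Caspase-3/7 activity read by high-content imaging (CellEvent Green reagent) 24 h after dosing. MCF-7 cells grown in DMEM with 10% FBS received an eight-point concentration series; fits were bidirectional versus DMSO.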

Assay [14] is described as follows: CCTE_Harrill_HTTr_Apoptosis_PRF_DMEM_6hr: (Pilot) CCTE's 6-hour Apoptosis Assessment for the High-Throughput Transcriptomics (HTTr) Platform, in MCF-7 cells cultured phenol red-free DMEM + 10% charcoal-stripped fetal bovine serum, Harrill Lab (AID 2283984). In a few lines:
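Caspase-3/7 activity (CellEvent Green) read by high-content imaging 6 h after dosing, eight concentrations. Cells: MCF-7, phenol red-free DMEM with 10% charcoal-stripped serum. Curves fit both directions against DMSO.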

Assay [15] in a line: CCTE_Harrill_HTTr_Apoptosis_PRF_DMEM_24hr: (Pilot) CCTE's 24-hour Apoptosis Assessment for the High-Throughput Transcriptomics (HTTr) Platform, in MCF-7 cells cultured in phenol red-free DMEM + 10% charcoal-stripped fetal bovine serum, Harrill Lab (AID 2283986). The essentials: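 Eight concentrations tested for 24 h on MCF-7 grown in charcoal-stripped serum, phenol red-free DMEM. High content imaging of CellEvent Caspase 3/7 Green signal gives apoptosis read-out, fitted both ways relative to DMSO.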

Another assay concerns DIO1 (gene 1733). Description: CCTE_GLTED_hDIO1: CCTE's human Deiodinase 1 (DIO1) Inhibition Assay, Great Lakes Toxicology and Ecology Division (GLTED) Lab (AID 2283987; active = hit-call score of the fitted dose curve at least 0.9, where 1 is the maximum;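 note: isolated human DIO1 enzyme in a cell-free setup rather than cells; enzyme activity read as free iodide liberated from substrate via Sandell-Kolthoff colorimetry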). In a few lines: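 Cell-free hDIO1 assay, triplicate plates. Absorbance of the Sandell-Kolthoff reaction reports enzyme-liberated iodide; iodinated chemicals or nitrite, iron and thiocyanate may interfere.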

In assay [16] the target is Nucleoli Translocation, AR (gene 367) (UniProt P10275). As to the kind of experiment: UPITT_HCI_U2OS_AR_TIF2_Nucleoli_Agonist: University of Pittsburgh U2OS Androgen Receptor-Transcriptional Intermediary Factor 2 (AR-TIF2) Agonism High Content Imaging Assay for Nucleoli Translocation (AID 2283998; active = hit-call score of the fitted dose curve at least 0.9, where 1 is the maximum). The essentials:
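Red-tagged human androgen receptor co-expressed with GFP-tagged TIF2 serves as the binding reporter. Primary testing used 20 uM final (0.2% DMSO); follow-up dose response covered 0.195 to 50 uM final (0.5% DMSO).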

The target in assay [17] is Ratio of Nucleoli Translocation and Cytoplasm, AR (gene 367) (UniProt P10275). Description: UPITT_HCI_U2OS_AR_TIF2_Nucleoli_Cytoplasm_Ratio_Agonist: University of Pittsburgh U2OS Androgen Receptor-Transcriptional Intermediary Factor 2 (AR-TIF2) Agonism High Content Imaging Assay for Ratio of Nucleoli Translocation and Cytoplasm (AID 2284000; active = hit-call score of the fitted dose curve at least 0.9, where 1 is the maximum;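 note: hits raise the red nucleolar to cytoplasm ratio above vehicle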). In a few lines:
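Compounds tested at 20 uM final in primary screen (0.2% DMSO) and 0.195-50 uM final in dose-response (0.5% DMSO). Imaging of human U2OS cells bearing RFP-AR and GFP-TIF2; endpoint is nucleoli/cytoplasm red signal ratio, positive direction relative to DMSO.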

Sequence of Ratio of Nucleoli Translocation and Cytoplasm, AR (gene 367) (P10275 whole entry, looked up): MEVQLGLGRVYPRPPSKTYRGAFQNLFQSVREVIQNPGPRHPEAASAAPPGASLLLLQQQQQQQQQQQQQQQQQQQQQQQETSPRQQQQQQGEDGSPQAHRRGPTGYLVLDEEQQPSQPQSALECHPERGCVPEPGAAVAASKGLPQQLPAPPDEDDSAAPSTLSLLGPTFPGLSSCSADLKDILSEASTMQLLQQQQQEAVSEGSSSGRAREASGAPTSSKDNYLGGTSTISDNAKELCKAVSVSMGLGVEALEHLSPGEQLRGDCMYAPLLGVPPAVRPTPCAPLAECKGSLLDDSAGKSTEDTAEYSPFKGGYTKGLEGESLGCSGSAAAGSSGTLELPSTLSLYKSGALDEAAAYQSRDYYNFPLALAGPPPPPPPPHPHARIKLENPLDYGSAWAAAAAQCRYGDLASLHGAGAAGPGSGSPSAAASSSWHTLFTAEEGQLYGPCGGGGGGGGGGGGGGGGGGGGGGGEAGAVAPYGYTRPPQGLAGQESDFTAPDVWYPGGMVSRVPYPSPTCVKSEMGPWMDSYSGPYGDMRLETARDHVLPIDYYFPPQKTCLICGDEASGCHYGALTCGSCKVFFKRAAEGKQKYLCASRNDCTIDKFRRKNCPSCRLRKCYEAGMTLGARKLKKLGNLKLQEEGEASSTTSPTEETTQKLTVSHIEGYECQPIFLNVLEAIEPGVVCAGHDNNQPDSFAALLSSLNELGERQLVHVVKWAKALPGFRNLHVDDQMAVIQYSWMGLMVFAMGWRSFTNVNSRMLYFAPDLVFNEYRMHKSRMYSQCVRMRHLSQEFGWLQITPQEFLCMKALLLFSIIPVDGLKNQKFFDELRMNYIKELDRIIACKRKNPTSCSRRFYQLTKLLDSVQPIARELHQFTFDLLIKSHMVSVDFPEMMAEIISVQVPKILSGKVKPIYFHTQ
Sequence of Nucleoli Translocation, AR (gene 367) (P10275 whole entry, looked up): as above

Turning to `C[C@]12C[C@H](O)[C@H]3[C@@H](CCC4=CC(=O)CC[C@@]43C)[C@@H]1CC[C@@H]2C(=O)CO`, in assay [1], the compound was called inactive. The AC50 in assay [2] is 42 µM (active).

As to `CC(=O)[C@H]1CC[C@H]2[C@@H]3CCC4=CC(=O)CC[C@]4(C)[C@H]3CC[C@]12C`, the compound was called inactive in assay [1]. In assay [2], the concentration at half-maximal activity (AC50) is 10.1 µM (active).

Take `Oc1ccc(C(c2ccc(O)cc2)C(Cl)(Cl)Cl)cc1`: the half-maximal activity concentration (AC50) in assay [2] was 18.8 µM (active).

For `CN(C)C(=O)Nc1ccc(Cl)c(Cl)c1`, the compound was called inactive in [3] and in assay [4].

In the case of `CCOC(=O)NCCOc1ccc(Oc2ccccc2)cc1`, the AC50 in [2] is 21.5 µM (active).

`S=C([S-])NCCNC(=S)[S-].[Mn+2]`: the result in [5], in assay [6], in assay [7], in assay [8], in [9] and in assay [10] was inactive. The outcome in [11], in assay [12], in [13], in assay [14] and in assay [15] was inactive. Further, the half-maximal activity concentration (AC50) in the assay on DIO1 (gene 1733) is 35.7 µM (active).

Turning to `CCOC(=O)COc1cc(-n2ncc(C(F)(F)F)c(C)c2=O)c(F)cc1Cl`, the call in [16] and in assay [17] was inactive.

Consider `CSC(=O)c1cccc2nnsc12`, for which the concentration at half-maximal activity (AC50) in assay [3] is 50 µM (active). The compound was called inactive in [16], in assay [4] and in [17].

As for `O=C(c1ccc(O)cc1O)c1ccc(O)cc1O`, the figures for the concentration at half-maximal activity (AC50) in assay [3], in assay [4] and in [2] were 10.1 µM (active), 2.35 µM (active) and 34.6 µM (active), respectively. Also, the compound was classed as inactive in assay [16] and in assay [17].

In the case of `CCCCOCCOCCOCc1cc2c(cc1CCC)OCO2`, the compound was called inactive in [3], in assay [4] and in assay [17].

As to `CC(C)CCCCCCc1ccc(O)cc1`, the result in assay [5], in [11] and in assay [14] was inactive. The half-maximal activity concentration (AC50) was 55.5 µM (active) in assay [6]; 69.4 µM (active) in [7]; 55.7 µM (active) in [8]; 69.2 µM (active) in assay [9]; 64.3 µM (active) in assay [10]; 63.2 µM (active) in assay [12]. For the same compound, the AC50 in assay [13] is 77.5 µM (active); in assay [15], 77.2 µM (active); in the assay on DIO1 (gene 1733), 49.4 µM (active); in assay [2], 50 µM (active).

Take `O=C(Nc1ccc([N+](=O)[O-])cc1Cl)c1cc(Cl)ccc1O`: the half-maximal activity concentration (AC50) in assay [2] was 1.57 µM (active).

Regarding `CC1(C)C(C=C(Cl)Cl)C1C(=O)OCc1cccc(Oc2ccccc2)c1` (stereo unspecified), the compound was classed as inactive in assay [3], in assay [4] and in [17].

As to `O=C(c1ccccc1)C1CCCCC1`, the call in assay [3], in [16], in [4] and in [17] was inactive.

With `CC(C)(c1ccc(O)cc1)c1ccc(O)cc1`, the result in assay [5], in assay [6], in [7], in [8], in [9] and in assay [10] was inactive. The outcome in assay [11], in [12], in [13], in assay [14], in assay [15] and in assay [4] was inactive. Also, the AC50 in assay [3] was 12.9 µM (active); in [16] it was 73.3 µM (active); in assay [17], 86.7 µM (active); in [2], 18.9 µM (active) and 24.7 µM (active).

Broadly, the AC50 is the midpoint of the concentration-response curve, whichever way the signal moves.
